Compound activity as filed in PubChem BioAssay.
Only some compounds are listed: those with a hit (about 1.9% of all), similar ones and a draw of the others.
Jurkat viability – cytotoxicity toward Jurkat T cells, primary screen, cytotoxicity control, cell-based, Jurkat E6.1, 60K MLSMR library. Jurkat E6.1 viability, ATP luminescence, 48 h. inhibition, % at 4 µM. 1.2% of 56,000 active. AID 463, 2006;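 active means inhibition above the mean inhibition of all tested compounds plus 3 SD, cut at about 28% in these data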
Her2 expr inh – inhibitors of Her2 protein expression, primary screen, SKBR-3 cells, AlphaScreen, 66K library; SKBR-3 HER2 protein level, 18-24 h; active compounds read low; HER2 level % of control, % at 10 µM; 0.69% of 65,000 active;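 active means HER2 level under 5% of the carrier-only control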;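 further: 100% = DMSO carrier and 0% = 500 nM PU-H71 HSP90 inhibitor; lower value means stronger loss of Her2 protein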
Target sequence (P04626 whole entry, looked up): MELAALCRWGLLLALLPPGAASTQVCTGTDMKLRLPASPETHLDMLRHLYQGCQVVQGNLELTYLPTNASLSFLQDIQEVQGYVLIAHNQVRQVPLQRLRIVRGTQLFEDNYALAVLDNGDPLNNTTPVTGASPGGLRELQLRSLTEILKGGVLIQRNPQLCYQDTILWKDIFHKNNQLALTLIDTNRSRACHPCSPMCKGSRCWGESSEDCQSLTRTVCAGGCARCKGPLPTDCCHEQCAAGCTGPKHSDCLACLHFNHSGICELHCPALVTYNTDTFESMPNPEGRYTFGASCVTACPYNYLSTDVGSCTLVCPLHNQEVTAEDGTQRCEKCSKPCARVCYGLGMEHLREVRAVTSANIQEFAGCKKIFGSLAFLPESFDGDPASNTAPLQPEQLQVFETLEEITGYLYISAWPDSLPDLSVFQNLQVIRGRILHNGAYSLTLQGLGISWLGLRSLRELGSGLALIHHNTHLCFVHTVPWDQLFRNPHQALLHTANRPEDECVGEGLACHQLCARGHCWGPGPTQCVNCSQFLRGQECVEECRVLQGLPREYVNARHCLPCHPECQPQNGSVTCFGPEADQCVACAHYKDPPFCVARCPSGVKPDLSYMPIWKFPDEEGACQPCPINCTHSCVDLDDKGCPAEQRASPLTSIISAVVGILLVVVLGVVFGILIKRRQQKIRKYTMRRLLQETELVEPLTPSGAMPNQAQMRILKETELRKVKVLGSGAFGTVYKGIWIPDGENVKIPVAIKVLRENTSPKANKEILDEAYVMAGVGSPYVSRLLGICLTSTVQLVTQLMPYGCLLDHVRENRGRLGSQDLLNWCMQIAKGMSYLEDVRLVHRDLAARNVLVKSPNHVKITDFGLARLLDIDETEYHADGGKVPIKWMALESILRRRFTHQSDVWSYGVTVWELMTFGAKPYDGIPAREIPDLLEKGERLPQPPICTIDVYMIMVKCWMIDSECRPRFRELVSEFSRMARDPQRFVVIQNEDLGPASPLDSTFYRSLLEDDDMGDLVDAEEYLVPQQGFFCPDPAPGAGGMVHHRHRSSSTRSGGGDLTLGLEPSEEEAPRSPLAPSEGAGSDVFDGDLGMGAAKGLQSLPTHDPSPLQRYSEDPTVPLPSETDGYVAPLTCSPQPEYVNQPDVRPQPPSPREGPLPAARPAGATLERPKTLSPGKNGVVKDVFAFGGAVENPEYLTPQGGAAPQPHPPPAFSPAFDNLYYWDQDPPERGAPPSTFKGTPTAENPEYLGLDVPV
SK-BR-3 tox 24h – SK-BR-3 proliferation inhibitors, primary screen, cell-based, human, 24 h | SK-BR-3 viability, CellTiter-Glo ATP luminescence; active compounds read low | AID 847, 2007 | viability, % at 10 µM | 0.47% of 41,000 active;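 active means viability at or below the median of all test compounds minus 3 SD, in both replicates if run twice, cut at about 45% in these data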;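 further: 100% = median untreated cell wells and 0% = median positive control drug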
An asterisk follows results filed as active; u = inconclusive; x = not tested or not shown.

SMILES | Jurkat viability | Her2 expr inh | SK-BR-3 tox 24h
Cc1cc(C)c2ccc(N)nc2c1O | 44* | 66 | 76
COc1ccc(OC)c(NC2=NC3(CCCC3)N=C(N)N2)c1 | 0 | 72 | 89
Oc1c(CN2CCc3ccccc3C2)cc(Cl)c2cccnc12 | 16 | 6 | x
CC1(C)CC(=O)c2c(-c3cccs3)n[nH]c2C1 | x | 37 | x
CN(C)S(=O)(=O)c1ccc(N2CCN(S(=O)(=O)c3ccc(F)cc3)CC2)c(Cl)c1 | 34* | 77 | 49
CCOC(=O)Cn1c2c(c(=N)c3c1CCC3)CCC2 | 10 | 123 | 99
COC(=O)c1[nH]c2ccc(Br)cc2c1NC(=O)CN1CCN(C2CCCCC2)CC1 | 3 | -21* | 87
N#CC1=C2SCN(c3ccccc3)CN2C(=O)CC1c1ccccc1Cl (stereo unspecified) | 5 | 99 | x
COc1ccc(CCNC(=O)c2ccn[nH]2)cc1OC | -2 | 77 | 95
CN(C)c1nc2n(c(=O)n1)C(C#N)CS2 (stereo unspecified) | x | 144 | 133
Cn1c(=O)[nH]c(=O)c2c1nc(N1CCCCC1)n2CCCSc1nc2ccccc2s1 | 7 | 88 | 83
O=C(N1CCN(c2ccccn2)CC1)N1c2ccccc2Sc2ccccc21 | 69* | 67 | 111
COc1ccc2c(c1OC)C(=O)OC2Nc1ccccc1S(=O)(=O)C(F)F (stereo unspecified) | 3 | -21* | 97
O=C(Cn1cnc2sc(-c3ccccc3)cc2c1=O)NCc1ccco1 | 42* | 68 | 107
c1ccc(CCNc2c3c(nc4ncnn24)CCC3)cc1 | 7 | 104 | 81
COc1cc(NC(=O)c2cc3c(C)nc4ccccc4c3o2)cc(OC)c1OC | 5 | 110 | x
CC1CC(C)CN(C(=O)Cn2c(=O)n(CCCCC(=O)NCc3ccco3)c(=O)c3ccccc32)C1 (stereo unspecified) | 0 | 81 | 83
CC1=C(C(=O)OCc2ccc3c(c2)OCO3)C(c2ccccc2)NC(=O)N1 (stereo unspecified) | 38* | 53 | 95
CCN1CCN(c2ncc3c(n2)CC(c2cc(OC)c(OC)c(OC)c2)CC3=O)CC1 (stereo unspecified) | 80* | 55 | 87
Nc1nnnn1/N=C/C(Br)=C/c1ccccc1 | 84* | -20* | 180
Cc1nnc(SCCn2c(N3CCN(c4ccccc4)CC3)nc3c2c(=O)n(C)c(=O)n3C)s1 | 3 | 115 | x
CC(=O)Nc1cccc(NC(=O)c2c(-c3ccccc3Cl)noc2C)c1 | 8 | -19* | x
CCOc1c(C)cc2[nH]c(CCC(=O)O)nc2c1C | x | 83 | 89
N#C/C(=C/c1ccc(N2CCCCCC2)o1)c1ccc(F)cc1 | 99* | -14* | 89
CCCCC(CCC(=O)Nc1ccc(C(=O)OC)cc1)C(=O)O (stereo unspecified) | x | 106 | 113
SMILES | Jurkat viability | Her2 expr inh | SK-BR-3 tox 24h
CCc1ccc2nc(NC(=O)c3cc(C)on3)sc2c1 | 82* | 67 | x
O=C(c1cn(-c2ccccc2)nc1-c1cccs1)N1CCN(c2ccccn2)CC1 | -2 | 76 | x
O=C(Nc1cccc(-c2nc3ccccc3[nH]2)c1)c1cccc(NC(=O)c2ccco2)c1 | 1 | -17* | u
CCOc1ccc(-c2[nH]ncc2Oc2ccccc2OC)c(O)c1 | -2 | 66 | 78
Cc1sc2ncnc(N3CCN(c4ncccn4)CC3)c2c1C | 8 | 66 | 84
COc1cccc(OC)c1-c1nn2c(-c3ccccc3Cl)nnc2s1 | x | 77 | 116
O=C(CCNc1cc(Cl)cc(Cl)c1)c1ccco1 | 0 | 53 | 92
CCOC(=O)C1(CC)NC(c2cccc(F)c2)C2C(=O)N(CC)C(=O)C21 (stereo unspecified) | 0 | 125 | 153
CN(C)/C=C1\C(=O)c2ccc(N(C)C)nc2CC1c1ccccc1 (stereo unspecified) | 0 | 82 | 104
Cc1cc(=O)oc2cc(OCC(=O)N3CCCC(C)C3)ccc12 (stereo unspecified) | -1 | 89 | 81
N#CC1=C2SCC(O)(c3ccccc3)N2C(=O)CC1c1cccs1 (stereo unspecified) | 79* | 60 | x
CCCCS(=O)(=O)NC1=NCN(CCOC(=O)c2ccccc2)CN1 | -1 | 66 | 79
COc1ccc(OC)c(Nc2cc(C)nc3nc(C)nn23)c1 | 25 | 71 | x
O=C(Cc1c(F)cccc1Cl)N1CCCC1 | 0 | 107 | 86
CCCn1nc(C(=O)N2CC(=O)Nc3ccccc32)c2ccccc2c1=O | 74* | 112 | x
COc1cc2c(C#N)c(N3CCN(c4ccccc4OC)CC3)nc(N)c2c(N)n1 | x | -4.0* | 66
O=C(CCCn1nnc(-c2cccnc2)n1)c1ccc(F)cc1 | 1 | 81 | 89
CCOC(=O)Nc1ccc2c(c1)Nc1ccccc1S2 | 12 | 85 | 82
O=C1CCCC2=C1C(c1ccco1)Nc1ccc3ccccc3c12 (stereo unspecified) | 7 | 95 | x
Nc1nonc1-c1nc2ccccc2n1CC(=O)NC1CCCC1 | 2 | 105 | x
CCOC(=O)c1[nH]c2c(c1C)C(=O)CC(c1ccco1)C2 (stereo unspecified) | 100* | 27 | x
O=C1CN(C(=O)c2ccccn2)c2ccccc2N1 | x | 100 | 95
COC(=O)c1cc(NC2c3ccccc3C(=O)N2CCN2CCOCC2)cc(C(=O)OC)c1 (stereo unspecified) | -5 | 91 | x
COc1ccc(C(=O)c2ccc(N3CCOCC3)cc2)c(OC)c1 | x | 87 | 79
COc1ccc(C2(O)CCN(C(=O)c3ccc4c(c3)OCO4)CC2)cc1 | x | x | 87
SMILES | Jurkat viability | Her2 expr inh | SK-BR-3 tox 24h
CC1=C(C(=O)N2CCOCC2)C(c2ccccc2F)C2=C(CCCC2=O)N1 (stereo unspecified) | -4 | 70 | 112
CCN1C(=O)CC(c2ccco2)Sc2ccccc21 (stereo unspecified) | 7 | 77 | x
COc1ccccc1OCC(O)CN1C(=O)NC(C)(C)C1=O (stereo unspecified) | 1 | 83 | x
CC(C)C(=O)Nc1ccc(C(=O)NCc2cccnc2)cc1 | 82* | 77 | 89
COc1cc(NC(=O)c2ccco2)c(OC)cc1NC(=O)CSc1nnc(-c2cccs2)n1C | 0 | 60 | 42*
CCn1c(C(=O)Nc2ccsc2C(=O)OC)cc2sc(Cl)cc21 | -1 | 29 | x
Cc1cnc(-c2nnc(N(C)C(=O)c3cnccn3)s2)cn1 | 2 | 96 | 85
O=C(Nc1c(C(=O)NCc2ccco2)cnn1-c1ccccc1)c1ccc(F)cc1 | 13 | 107 | 115
